Shown is part of a subset that was picked to be rich in hits.
PKM2 inh – blocks activity of human pyruvate kinase M2; P14618; purified PKM2, ATP generation, Kinase-Glo luminescence; Potency, µM (titrated, usually from 57.5 µM), actives largely listed as inhibitors; 0.058% of 260,000 active; active = well fitted inhibition curve with a large enough effect; note: nearly all actives have a fitted effect of over 60% in size
Target sequence (P14618 whole entry, looked up): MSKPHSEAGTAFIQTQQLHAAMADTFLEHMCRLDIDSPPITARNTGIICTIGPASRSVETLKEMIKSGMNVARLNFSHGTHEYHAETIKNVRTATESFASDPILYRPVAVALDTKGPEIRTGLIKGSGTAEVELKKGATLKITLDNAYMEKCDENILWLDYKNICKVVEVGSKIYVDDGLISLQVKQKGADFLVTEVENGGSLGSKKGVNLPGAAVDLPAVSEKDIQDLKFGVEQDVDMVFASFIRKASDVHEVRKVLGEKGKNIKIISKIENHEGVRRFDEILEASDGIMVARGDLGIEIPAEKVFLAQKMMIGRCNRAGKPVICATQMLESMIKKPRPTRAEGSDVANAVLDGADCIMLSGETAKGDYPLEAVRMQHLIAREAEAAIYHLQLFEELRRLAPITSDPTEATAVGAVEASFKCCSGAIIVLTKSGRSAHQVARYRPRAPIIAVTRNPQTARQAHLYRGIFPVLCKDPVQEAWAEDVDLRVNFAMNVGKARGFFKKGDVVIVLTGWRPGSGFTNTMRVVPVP
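Coupled luciferase luminescence (Kinase-Glo) detects ATP generated from 0.1 mM ADP and 0.5 mM PEP in imidazole buffer pH 7.2 with KCl, MgCl2; 1 h at room temperature. Enzyme at intermediate activity; normalized to uninhibited and no-enzyme controls.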
Numbers stand for hits; - = inactive; [ ] = remark or other dose.

SMILES | PKM2 inh
N#C/C(=C\c1cccs1)C(=O)c1ccccc1Cl | -
COc1cc(/C=N/NC(=O)c2cccs2)ccc1O | -
CC(=O)Nc1nnc(-c2ccccn2)o1 | -
Cc1cnc(NC(=O)C2(c3ccccc3)CC2)s1 | -
O=C(O)c1cc(NC(=O)c2cccc(C(=O)Nc3cc(C(=O)O)cc(C(=O)O)c3)c2)cc(C(=O)O)c1 | 13µM
CNc1nc(-c2ccccc2)[n+](-c2ccc(C)cc2)s1 | 10µM
COc1cccc(CNc2nc3ccccc3n2C)c1O | -
COc1cccc(C(=O)C(C#N)=C(SC)SC)c1 | -
Cc1nn(-c2nc3ccccc3[nH]2)c(=O)c2ccccc12 | 16µM
Cc1ccc(-c2csc(Nc3ccc(S(N)(=O)=O)cc3)n2)o1 | -
CCOc1ccc(CC(=O)NNC(=S)NCCc2ccccc2)cc1 | -
Cc1ccsc1C(=O)N/N=C/c1ccc2c(c1)OCO2 | 13µM
Cc1cc2c(cc1S(=O)(=O)CCC(=O)N(C)C1CCCCC1)OCC(=O)N2 | -
COc1ccc(C(=O)O/N=C(/C)c2cccs2)cc1 | 14µM
CC(=O)CCc1c(C)nc2ccc(C)cc2c1Cl | -
Cc1cc(C)cc(NC(=O)Nc2ccc(N3CCCCC3)cc2)c1 | -
Fc1ccccc1C1CC(c2ccco2)=Nc2ccccc2S1 (stereo not drawn) | -
CC(C)=NNc1nc2c(c(=O)n(C)c(=O)n2C)n1CCc1ccccc1 | -
O=C(Nc1ccc2c(c1)OCCO2)c1ccccn1 | 14µM
CC1(C)CC(=O)c2c(oc3ccc(NS(=O)(=O)c4cccc5cccnc45)cc23)C1 | -
CC1CCN(c2ccc(C(=O)NCc3cccs3)cn2)CC1 | -
O=C(Nc1ccccc1)c1cc2ccccc2o1 | 11µM
COC(=O)[C@@]1(Cc2ccc(OC)cc2)[C@H]2c3cc(C(=O)N(C)C)n(Cc4ccc(C)o4)c3C[C@H]2CN1C(=O)c1ccccc1 | -
COc1ccc(NC(=O)Nc2ccccc2C(N)=O)cc1 | 25µM
Cc1c(C(=O)OCc2ccccc2)nnn1-c1nonc1N | -
SMILES | PKM2 inh
CC(C)CC(=O)N1CCN(S(=O)(=O)c2ccc3ccccc3c2)CC1 | -
Cc1ccc(SCC(=O)NC(=O)c2ccc(S(=O)(=O)N(C)C)cc2)cc1C | -
O=C(COC(=O)c1ccc(NS(=O)(=O)c2ccc3c(c2)OCCO3)cc1)NC1CC1 | -
COc1ccc(/C(N)=N/OC(=O)c2ccco2)cc1 | 18µM
Cc1ccc(C(=O)COc2nc(C)nc3ccccc23)cc1 | -
Cc1ccc(N(Cc2cc3ccc(C)cc3[nH]c2=O)S(C)(=O)=O)c(C)c1 | -
COc1ccc(NC(=O)c2[nH]c(C)c(C(C)=O)c2C)cc1 | -
CCN=C1S/C(=C\c2cc(Br)c(O)c(OC)c2)C(=O)N1CC | -
CCOc1cc(NC(=O)c2cccs2)c(OCC)cc1NC(=O)c1cccnc1 | -
CCOc1ncccc1C(=O)NCCN1C(=O)S/C(=C/c2cccs2)C1=O | -
CN(C)c1ccc(N=Nc2nc3ccccc3n2C)cc1 | 16µM
Cc1ccc(-c2nc3cnccn3c2Nc2ccc3c(c2)OCCO3)o1 | -
O=C(NCCN1C(=O)S/C(=C\c2cccnc2)C1=O)C1=NN(c2ccccc2)C(=O)CC1 | -
COc1ccc2nc(NC(=O)c3ccoc3C)sc2c1 | 16µM
COC(=O)c1ccc(NC(=O)c2cc[n+](Cc3ccccc3)cc2)cc1 | -
O=C(NC1CSC/C1=N\O)c1ccccc1 (stereo not drawn) | -
Cc1nn(CC(=O)N/N=C/c2ccc3c(c2)OCO3)c(C)c1Br | -
COc1ccc2nc(NC(=O)CCNC(=O)c3ccccc3Cl)sc2c1 | -
Cc1c(Br)cc(C(=O)NCc2ccco2)c(C)c1C | -
NC(=O)c1oc2ccccc2c1NC(=O)CCc1ccccc1 | -
Cn1cnnc1Sc1cc(N2CCN(S(=O)(=O)c3ccc4ccccc4c3)CC2)ccc1[N+](=O)[O-] | -
CCOC(=O)c1[nH]c2ccccc2c1N=CN(CC)CC | -
O=C(c1cccc([N+](=O)[O-])c1)c1ccc2c(c1)C(=O)N(c1c[nH]c(=O)[nH]c1=O)C2=O | -
O=[N+]([O-])c1ccc2nc(NS(=O)(=O)c3ccc(F)cc3)sc2c1 | -
CC(=O)c1c(C)[nH]c(C(=O)Nc2ccc(C)cc2Br)c1C | -
SMILES | PKM2 inh
CCOc1ccc2nc(/N=C/c3c(C)[nH]n(-c4ccc(C)cc4)c3=O)sc2c1 | 13µM
CC(=O)c1sc(NC(=O)c2ccc(Cn3cc(Br)cn3)o2)nc1C | -
COc1ccc2nc3c(cc2c1)Cc1ccccc1-3 | 14µM
CC(C)(C)OC(=O)NCCCCCc1nnc(SCC(=O)Nc2cccc(Cl)c2)o1 | -
Cc1ccc(C(=O)O/N=C(\N)c2ccccc2)c(Cl)c1 | 18µM
COc1ccc(NC(=O)c2cc([N+](=O)[O-])ccc2O)cc1 | 16µM
COc1cc(NS(=O)(=O)c2ccc3c(c2)n(C)c(=O)n3C)cc(OC)c1 | -
O=C1COc2ccc(S(=O)(=O)Nc3ccc4c(c3)OCO4)cc2N1 | -
COc1ccccc1CNC(=O)N1CCN(S(=O)(=O)c2ccccc2)CC1 | -
Cc1cc(C)nc(N2CCN(S(=O)(=O)c3ccc(F)cc3)CC2)n1 | -
O=c1[nH]c(C(F)(F)F)nc2ccccc12 | -
NC(=O)COC(=O)CCSc1ccc(Cl)cc1 | -
C=CCOC(=O)C1=C(C)NC(=O)NC1c1cc(Cl)cc(Cl)c1OC (stereo not drawn) | -[11.5 µM]
COc1ccc2c(c1)-c1nc(NC(=O)c3cccs3)sc1CC2 | -
NC(=O)C1CCN(C(=O)c2ccco2)CC1 | -
O=[N+]([O-])c1ccc2c(OCc3nnc(-c4ccccc4Br)o3)ncnc2c1 | -
COc1cc(C(=S)N2CCN(c3ccccc3Cl)CC2)cc(O)c1O | -
CC(=O)c1ccc(S(=O)(=O)N2CCN(C(=O)CSc3ccc(F)cc3)CC2)cc1 | -
O=C(CSc1nncc2ccccc12)Nc1cccc(O)c1 | -
Cc1ccccc1S(=O)(=O)NCC1CCCO1 (stereo not drawn) | -
COc1ccc2cc(/C(C)=N/NC(=O)C3CC3)ccc2c1 | -
O=C(COc1ccc(Cl)cc1Cl)Nc1ccccn1 | 14µM
CCOC(=O)N1CCC(=NNC(=O)COc2ccc(OC)cc2)CC1 | -
CCCNC(=O)c1cc(S(=O)(=O)N2CCCCC2)c[nH]1 | -
CC(=O)N1CCN(c2ccc(NC(=O)c3cccc(C)c3)cc2)CC1 | -
SMILES | PKM2 inh
CNc1ccccc1-c1nc2ccccc2n(C)c1=O | -
Nc1nc(NCc2ccco2)nc(Nc2cccc(F)c2)c1[N+](=O)[O-] | -
N/C(=N\OC(=O)c1ccc(Cl)cc1Cl)c1ccccn1 | 14µM
Cc1noc(C)c1S(=O)(=O)N1CCC(C(=O)Nc2ccccn2)CC1 | -
CC(=O)C1=C(c2cccc([N+](=O)[O-])c2)N(C(C)=O)n2c(C)nnc2S1 | -
CC(=O)N1N=C(c2ccccc2O)CC1c1cccs1 (stereo not drawn) | -
COCCCn1c(SCC(=O)Nc2ccc(NC(=O)c3ccco3)c(OC)c2)nc2ccccc2c1=O | -
COc1ccc(S(=O)(=O)N2CCN(C(=O)c3cccs3)CC2)cc1 | -
Cc1cccc(/C(N)=N/OC(=O)c2cccs2)c1 | 13µM
CCOc1ccc2nc(SCC(=O)Nc3cc(C)on3)c(C)cc2c1 | -

High-throughput results deposited in PubChem BioAssay by National Center for Advancing Translational Sciences (NCATS).
